# Test results taken from paper PMC7819943, “Rice protein-binding microarrays: a tool to detect cis-acting elements near promoter regions in rice”.
# In all, about 35,000 sequences were measured (“fluorescence intensity (a.u.)”: median about 10,000, highest 2% from about 52,000 on). Many of the other results were omitted from the sample, so the highest values are more common in it than they were.
# Target: T1, OsWOX13 (Oryza sativa, UniProt Q5QMM3 1-267)
# T1 sequence: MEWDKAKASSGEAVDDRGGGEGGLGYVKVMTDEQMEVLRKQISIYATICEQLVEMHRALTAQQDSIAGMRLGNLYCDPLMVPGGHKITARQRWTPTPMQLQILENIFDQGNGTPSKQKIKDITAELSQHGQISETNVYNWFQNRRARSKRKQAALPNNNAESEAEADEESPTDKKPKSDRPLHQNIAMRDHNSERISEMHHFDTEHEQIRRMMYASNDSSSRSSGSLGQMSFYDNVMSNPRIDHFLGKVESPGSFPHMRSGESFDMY
# Test: protein-binding microarray (RPBM); PBS, 2% BSA, 51.3 ng/ul salmon testes DNA, 50 uM zinc acetate, 200 nM TF, 25 C, 1 h; high values mean tight binding
# Details: protein: recombinant; tags: N-terminal polyhistidine and DsRed monomer fusion (pET32a); label: CyDye5-dUTP incorporated in the synthesized complementary strand; 3' TTTTT single-stranded linker to array surface; dsDNA, one strand shown
# Method in brief: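 Transcription factors were made in E. coli BL21-CodonPlus as N-terminal fusions to a polyhistidine tag and DsRed, then purified on Ni–NTA. After primer extension with Cy5-dUTP and blocking with 2% BSA, a custom Agilent array was exposed for 1 h at 25 °C to 200 nM protein in PBS, 2% BSA, salmon testes DNA and 50 µM zinc acetate. Washed arrays were scanned on an Axon 4000B, and the binding signal is per-feature fluorescence intensity in arbitrary units.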
row,Sequence,binding signal
1,TTTAATTGATGGAGCGGTAATGGTAATAGTTCTTCACTCACGGAGTCACCTAGTGCAG,57300 fluorescence intensity (a.u.)
2,CTACAATTTATCATAAACTTGATAAAATATAAACAAATTCCGGAGTCACCTAGTGCAG,4240 fluorescence intensity (a.u.)
3,AAGAATTAATTAATGTTTAACTAGATGGCCTTATTATCTCCGGAGTCACCTAGTGCAG,34300 fluorescence intensity (a.u.)
4,AATACACATTGACAGATGAGTTAACGCCCGTGACAGGCTGCGGAGTCACCTAGTGCAG,20500 fluorescence intensity (a.u.)
5,ATAATTTGATCAAATTACATGTGATTTTGTGAAATTTACACGGAGTCACCTAGTGCAG,39700 fluorescence intensity (a.u.)
6,TTATAACACAAATAATATAATAGATATATAGACTGTTGTCCGGAGTCACCTAGTGCAG,3650 fluorescence intensity (a.u.)
7,AATTCTGTGATTAGCGGGTGCTTTTCGAATGGATGGCATGCGGAGTCACCTAGTGCAG,29200 fluorescence intensity (a.u.)
8,GTTATGTAATTAAAACGTTGTTTTCTTCTAATATATTGTCCGGAGTCACCTAGTGCAG,7150 fluorescence intensity (a.u.)
9,CGAGATAAATCACGGTAATCACAGCAACAGCAACAGCAACCGGAGTCACCTAGTGCAG,10400 fluorescence intensity (a.u.)
10,GATAACTGGTGTGGAGGCTGCGGCGTGGGTGGTAAAGCACCGGAGTCACCTAGTGCAG,3220 fluorescence intensity (a.u.)
11,TTTGAGTGATTGACAGGAAACAAATCCACCACTATCTGTTCGGAGTCACCTAGTGCAG,62400 fluorescence intensity (a.u.)
12,CATCCTCATTAACGGCAGATTAATACTATTTAGTCCATCTCGGAGTCACCTAGTGCAG,3220 fluorescence intensity (a.u.)
13,ACATTAACAAACTCTATCTTAACATTTAGATGCAAGAGCCCGGAGTCACCTAGTGCAG,3790 fluorescence intensity (a.u.)
14,CGGGCTTCTTGATTTGCGGATTGTTGTTGTGGATCGCCAGCGGAGTCACCTAGTGCAG,5040 fluorescence intensity (a.u.)
15,ATATCAATCCGATGATATTAATTTTAGCAAATAAAATTTACGGAGTCACCTAGTGCAG,5130 fluorescence intensity (a.u.)
16,ATTTAGACAGGTTCCAACCTCCTTGATAACAGTTAAAACCCGGAGTCACCTAGTGCAG,7950 fluorescence intensity (a.u.)
17,TGATTTGATTTTCAGTTTTGCACCATGCGATCGATCGAGACGGAGTCACCTAGTGCAG,4320 fluorescence intensity (a.u.)
18,AGTAATAAATTGATTGTATGTTATCTGGTGGTCTGAAACTCGGAGTCACCTAGTGCAG,57400 fluorescence intensity (a.u.)
19,ACTAAATTGGGTTGGGGTGCCTCCTCCTTCCTTTCTTTCTCGGAGTCACCTAGTGCAG,21000 fluorescence intensity (a.u.)
20,GTTTTCCTAATTAATTGCTAGCTCGATTTGCTCGGTGATCCGGAGTCACCTAGTGCAG,29900 fluorescence intensity (a.u.)
21,TCAAATACTGCTGATTATACATACCCACATGTGTTGAATGCGGAGTCACCTAGTGCAG,3580 fluorescence intensity (a.u.)
22,CACTTGATTAATTTATCCTCTCCTCGCGTCGCTGTCGCGTCGGAGTCACCTAGTGCAG,52700 fluorescence intensity (a.u.)

row,Sequence,binding signal
1,AGCTGAAATTAAGAACAGACAGACATGATCACAGATCGAGCGGAGTCACCTAGTGCAG,10100 fluorescence intensity (a.u.)
2,TCGAGATGGATAATTAGATTGATTGATTGGCCGATAGCCCCGGAGTCACCTAGTGCAG,65100 fluorescence intensity (a.u.)
3,TACATCCCTACTAATTGTGTCATGTATCAATAATGATATGCGGAGTCACCTAGTGCAG,3560 fluorescence intensity (a.u.)
4,GTAATTATAATTTATTTTGTTATGAGTTGTTTTATCACTCCGGAGTCACCTAGTGCAG,6220 fluorescence intensity (a.u.)
5,GTTTTAGCTAATATTTAATTAATCATGTGCTAATGAGCTACGGAGTCACCTAGTGCAG,8590 fluorescence intensity (a.u.)
6,TCTAGATTTGATCATTTTGACCTCTTGCTCCGTTAGATCTCGGAGTCACCTAGTGCAG,9940 fluorescence intensity (a.u.)
7,ACAATTGAAGATAAATGACAAACCAATAAACCATTTGTTTCGGAGTCACCTAGTGCAG,5080 fluorescence intensity (a.u.)
8,CACCATTATTGCCAATTATCCTTGCTTGCGTGGTAGAGTACGGAGTCACCTAGTGCAG,26200 fluorescence intensity (a.u.)
9,AAATCAATAATTAAATATAGTTTCATAATATATTTATCTTCGGAGTCACCTAGTGCAG,22700 fluorescence intensity (a.u.)
10,GCACCTTTCAAATTCATCTGATTTATGCATTCTTCTGTAACGGAGTCACCTAGTGCAG,3340 fluorescence intensity (a.u.)
11,AAACAGTTTTCCCCAAAATTGATTGTAAATATACATATACCGGAGTCACCTAGTGCAG,14900 fluorescence intensity (a.u.)
12,CCATGTGATTGACGATGCTCTTATTAACTTCTAACTTGACCGGAGTCACCTAGTGCAG,47000 fluorescence intensity (a.u.)
13,TTTTACTATAACGTTTGATCATTTGTGTTATTTAAATTTTCGGAGTCACCTAGTGCAG,4170 fluorescence intensity (a.u.)
14,AGGGTAATTACACATTTAACCCTATTTTAAGGTCTAACTACGGAGTCACCTAGTGCAG,18400 fluorescence intensity (a.u.)
15,AAGTTATATATATTGATGATTTATACAACTTTGTTGGTGACGGAGTCACCTAGTGCAG,3620 fluorescence intensity (a.u.)
16,ACTGATTAGTGGATATGCTTTATATATGTAATTAGGATGCCGGAGTCACCTAGTGCAG,53000 fluorescence intensity (a.u.)
17,TCATATGATTAGGATATATCACATCTCATTATATTATATGCGGAGTCACCTAGTGCAG,17800 fluorescence intensity (a.u.)
18,AAATAAATTTGAACTAAAATGAAAATTTGAAGGTATAGCACGGAGTCACCTAGTGCAG,12600 fluorescence intensity (a.u.)
19,TTGATTGCTTGTTTGATTGGTGGTTCTTGAGCGAGAAGAGCGGAGTCACCTAGTGCAG,63300 fluorescence intensity (a.u.)
20,TGATTGATTGCTTGATTGGGAGTGTCCTTTGGGCGAGCTGCGGAGTCACCTAGTGCAG,64900 fluorescence intensity (a.u.)
21,CATAATTACCAGACATGTTAAATTTAATATATGGATGTATCGGAGTCACCTAGTGCAG,40800 fluorescence intensity (a.u.)
22,TATCACTAATAATTTAGCTCAGTTTGACAAGACGGATATCCGGAGTCACCTAGTGCAG,4380 fluorescence intensity (a.u.)

row,Sequence,binding signal
1,TTGCTAATGATGAATTAATTAGGCTTAATAAATTCGTCTCCGGAGTCACCTAGTGCAG,28300 fluorescence intensity (a.u.)
2,CTTTAATTTCTTCTTCTTTTCCACATATAATAATAATATACGGAGTCACCTAGTGCAG,4030 fluorescence intensity (a.u.)
3,AGATTAGATTTAGATTAGTCCTATGTGTCTCTTGCCGGGTCGGAGTCACCTAGTGCAG,19100 fluorescence intensity (a.u.)
4,ATAGATTGATTTGATAATTTCCTTGAGAGTAACACATGGGCGGAGTCACCTAGTGCAG,65500 fluorescence intensity (a.u.)
5,TTTGATTTAATTTGTTCTGCAAACAGTCCGGAAAATGCCTCGGAGTCACCTAGTGCAG,53500 fluorescence intensity (a.u.)
6,TCAATTAATTGATTTATAATGATTTGGTCTTATCAATCCCCGGAGTCACCTAGTGCAG,53400 fluorescence intensity (a.u.)
7,ATTATCCATTCAATCAAAACAAGCAGGACTACTAGAAAGCCGGAGTCACCTAGTGCAG,8940 fluorescence intensity (a.u.)
8,GTCTAATTGTGATTTTATATTTTAATTAATTATATATTGTCGGAGTCACCTAGTGCAG,34800 fluorescence intensity (a.u.)
9,GAATAATCAATTGCCGAATACGTTCTGGACATGGATATTGCGGAGTCACCTAGTGCAG,6880 fluorescence intensity (a.u.)
10,GAATATTAAACTTCCAAAACAGGTCCAAAGCTATGTTCTTCGGAGTCACCTAGTGCAG,57500 fluorescence intensity (a.u.)
11,CCGGGGATTGATTTGCCGAGTGTATTATTGATCGTATGATCGGAGTCACCTAGTGCAG,53500 fluorescence intensity (a.u.)
12,ACAAATTGCCAACTCATGAAAGTGATCGATGATGGGCTTACGGAGTCACCTAGTGCAG,15700 fluorescence intensity (a.u.)
13,GATATATGATTGACTCAAGTCTTATTGATAAACTTGGTCCCGGAGTCACCTAGTGCAG,57500 fluorescence intensity (a.u.)
14,ACTCAGTATACACTAATTAGCAATTATTACCGAAATTGTACGGAGTCACCTAGTGCAG,23400 fluorescence intensity (a.u.)
15,TTAACAGATTCTTCTTAATTAATAAATAAGCTGTCATGATCGGAGTCACCTAGTGCAG,17300 fluorescence intensity (a.u.)
16,GGATTTGATCGATTGGATTTCGATTTGGCCCGCGATTTGGCGGAGTCACCTAGTGCAG,4010 fluorescence intensity (a.u.)
17,TTCAACCATAAATTGAATTGAATAGGACGGATGATGGTTACGGAGTCACCTAGTGCAG,12700 fluorescence intensity (a.u.)
18,TTCTGTCAATTAGGTGGGTGACATGTGGATCCCACGATATCGGAGTCACCTAGTGCAG,13200 fluorescence intensity (a.u.)
19,AAACCTAATTAATCATGCGCAAATGGCTTTCTTGTTTTGCCGGAGTCACCTAGTGCAG,22900 fluorescence intensity (a.u.)
20,CGATCAATCTCTCTTTATTTATTTGCAGATCGATCAACCTCGGAGTCACCTAGTGCAG,5760 fluorescence intensity (a.u.)
21,TGTGATGTATTTGATTTATGATGTATTTATTTGTGTGTATCGGAGTCACCTAGTGCAG,20700 fluorescence intensity (a.u.)
